Unmarked numbers belong to inactive results. Calls of active or inactive are those of the source.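 The calls were made as follows: active = inhibition at or above 50% relative to wild type and mutant plate controls; inactive = inhibition below 50%.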

The nature of the experiment: loss of swimming-algae plug formation – whole organism, Chlamydomonas reinhardtii, WT vs cilia-less mutant, absorbance, 96-well, primary screen (AID 463189).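 Also: 0% = wild type cc124 cells in DMSO and 100% = ciliumless bld1 mutant cells.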 As to conditions: Chlamydomonas reinhardtii gravitaxis, OD600 absorbance, 2 days; at 10 µM; stronger effect = higher value.
What is called inhibition is the drop in the measured response relative to a control, in per cent. In the case of `Oc1ccc(C2CNCCc3c2cc(O)c(O)c3Cl)cc1` (stereo not given), the inhibition is -6.72%.
Consider `Cc1ccc(O)c(N=Nc2ccccc2)n1`, for which the inhibition is -1.99%.
As for `CN1CCN(c2nc3cc(C(F)(F)F)ccc3n3cccc23)CC1`, the figure is 10.9%; as for `COC(=O)C1=C(C)NC(C)=C([N+](=O)[O-])C1c1ccccc1C(F)(F)F` (stereo not given), 5.83%.
On to `Cn1ccc2cc3c(cc21)CCN3C(=O)Nc1cccnc1`, for which the inhibition is 9.75%.
In the case of `N[C@@H](Cc1cnc[nH]1)C(=O)O`, the inhibition is -1.75%.
As to `CC(=O)N1CCN(c2ccc(OC[C@H]3CO[C@](Cn4ccnc4)(c4ccc(Cl)cc4Cl)O3)cc2)CC1`, the inhibition is 74.8% (active).
As for `O=C(O)CN(CCOCCOCCN(CC(=O)O)CC(=O)O)CC(=O)O`, the inhibition is 3.4%.
Take `NCCNC(=O)c1ccc(Cl)cc1`: the inhibition is 5.46%.
As to `C[N+](C)(C)CCC(=O)c1cccc2ccccc12`, the inhibition was 7.13%.
In the case of `Cn1cnc([N+](=O)[O-])c1Sc1ncnc2nc[nH]c12`, the inhibition is -2.23%.
As for `O=C(Cc1ccc(Cl)c(Cl)c1)OCCN1CCCC1`, the figure is -10.1%; as for `Cc1nc2c([nH]1)c(=O)n(C)c(=O)n2Cc1ccco1`, 0.516%.
Turning to `CC(/C=C/c1cccc(Oc2ccc(F)cc2)c1)N(O)C(N)=O` (stereo not given), the inhibition was 4.78%.
For `CCCn1c(=O)c2[nH]c(-c3ccc(S(=O)(=O)O)cc3)nc2n(CCC)c1=O`, the inhibition was 1.25%.
Take `O=S(=O)(c1cccc2c(Cl)cccc12)N1CCCNCC1`: the inhibition is 6.11%.
As for `CN(CCOc1ccc(C[C@H](Nc2ccccc2C(=O)c2ccccc2)C(=O)O)cc1)c1ccccn1`, the figure is 1.04%.
For `NCCCCNS(=O)(=O)c1cccc2c(Cl)cccc12`, the inhibition is -1.51%.
As to `CN(C)CC[C@@H](c1ccc(Cl)cc1)c1ccccn1`, the inhibition is 32.3%.
`N[C@H](CO)C(=O)O`: the inhibition was 3.16%.
With `Nc1ccc2c3c(cccc13)C(=O)NC2=O`, the inhibition is 32.5%.
`CN(Cc1cnc2nc(N)nc(N)c2n1)c1ccc(C(=O)N[C@H](CCC(=O)O)C(=O)O)cc1`: the inhibition is -2.58%.
For `COc1cc(C(=O)OCCCN2CCCN(CCCOC(=O)c3cc(OC)c(OC)c(OC)c3)CC2)cc(OC)c1OC`, the inhibition is 9.83%.
On to `CCN(CC)C(=S)SSC(=S)N(CC)CC`, for which the inhibition is 12.2%.
Regarding `CC[N+](CC)(CC)CCOc1cccc(OCC[N+](CC)(CC)CC)c1OCC[N+](CC)(CC)CC`, the inhibition is 3.26%.
On to `C=CCn1c(=O)c2c(nc(-c3ccc(S(=O)(=O)O)cc3)n2C)n(C)c1=O`, for which the inhibition was 4.78%.
For `Clc1cccc(Cl)c1NC1=NCCN1`, the inhibition is 5.28%.
As for `CC(C)C(=O)c1c(C(C)C)nn2ccccc12`, the figure is 52.8% (active).
Take `NCCCNCCCCNCCCN`: the inhibition was -2.56%.
As for `NC12CC3CC(CC(C3)C1)C2`, the inhibition is -2.58%.
Turning to `NC(=S)c1ccc[n+]([C@@H]2O[C@@H](COP(=O)([O-])OP(=O)(O)OC[C@H]3O[C@@H](n4cnc5c(N)ncnc54)C(OP(=O)(O)O)[C@H]3O)C(O)C2O)c1` (stereo not given in full), the inhibition was 6.21%.
As for `CC12CC3CC(C)(C1)CC(N)(C3)C2`, the figure is 3.51%; as for `NC(=S)NCCCC(N)C(=O)O` (stereo not given), 0.102%.
With `CC(=O)[C@H]1CCC2C3CC=C4C[C@@H](OS(=O)(=O)O)CC[C@]4(C)C3CC[C@@]21C` (stereo not given in full), the inhibition was 4.69%.
Take `CN(C)C(=O)/N=N/C(=O)N(C)C`: the inhibition was -5.45%.
As for `OC[C@H]1O[C@@H](n2cnc3c(NC4CCCCC4)ncnc32)[C@H](O)[C@@H]1O`, the figure is 4.21%; as for `CSc1ccc(C(=O)c2[nH]c(=O)[nH]c2C)cc1`, -1.05%; as for `COc1nc(C)nc(Cl)c1NC1=NCCN1`, 1.2%.
As to `COc1cc([C@@H]2c3cc4c(cc3[C@H](O)C3COC(=O)[C@@H]32)OCO4)cc(OC)c1OC` (stereo not given in full), the inhibition is 0.089%.
In the case of `S=C(S)OC1CC2CC1C1CCCC21` (stereo not given), the inhibition is 7.66%.

Source of the values: PubChem BioAssay.
